# Screen size: about 59,000 compounds; about 6,200 (11%) were called active. Inconclusive results (about 9%) are left out. No stated cut-off is given here; in the data, active means max dye-equivalent concentration above about 10 nM; inconclusive means mostly about 1.1 nM to 9.6 nM; inactive means weaker than that. Only a selection was taken, and actives are over-represented in it overall.
# Experiment: qHTS Assay for Spectroscopic Profiling in 4-MU Spectral Region
# Conditions: compound autofluorescence, 340/450 nm, 4-MU equivalents; hits give high values
# Procedure, shortened: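 Compounds in 100 mM Tris, pH 8.0, incubated 15 min at room temperature, then fluorescence read at 340 nm excitation/450 nm emission. Signal converted to 4-MU dye-equivalent concentration using an on-plate six-point 4-MU standard curve.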
row,SMILES,max dye-equivalent concentration
1,CN(CCC#N)c1ncnc2scc(-c3ccccc3)c12,inactive
2,Cc1ccc(C)c(N(CC(=O)NCc2ccco2)C(=O)CCC(=O)Nc2ccccn2)c1,inactive
3,Cc1ccc(C(=O)N(CN2CCCC2=O)c2ccc(F)cc2)cc1,inactive
4,COc1ccc(-c2nnc(SCC(=O)c3cccs3)o2)c(OC)c1,inactive
5,Cc1nc2ccccc2cc1O,2300 nM (active)
6,NCCNCC1CCNCC1,inactive
7,CC(C)c1nc(N2CCOCC2)c(C#N)c2c1COC(C)(C)C2,140 nM (active)
8,Cn1c(=O)c2c(nc(N3CCCCCC3)n2CC(=O)c2ccc(Br)cc2)n(C)c1=O,inactive
9,CN1C(=O)C[C@H](c2ccccc2)C1=O,inactive
10,CCOc1ccc(CNC(=O)C2CCC(=O)N2C2CCCC2)cc1OC (centres undefined),inactive
11,Oc1c(CN2CCOCC2)ccc(CN2CCOCC2)c1O,inactive
12,O=C1CCCC2=C1C(c1cccs1)n1nc(SCc3ccccc3)nc1N2 (centres undefined),110 nM (active)
13,CC(=O)c1cc2c(cc1N)OCO2,inactive
14,CC1(C)SC2c3ccccc3C(=O)N2[C@@H]1C(=O)NCc1ccco1 (some centres undefined),inactive
15,CCC(CC)C(=O)Nc1cccc(C(=O)N2CCCC2)c1,inactive
16,CN1CCCC(OC(=O)COc2ccc(Br)cc2)C1 (centres undefined),inactive
17,O=C(O)c1cscn1,inactive
18,Cc1ccc2cc(C#N)c(SCC(=O)NCC3CCCO3)nc2c1C (centres undefined),inactive
19,COc1ccc2[nH]cc(CCNc3cc(-c4ccccc4CN(C)C)ncn3)c2c1,inactive
20,CC(C)OC(=O)C(C#N)c1nc2ccccc2nc1N1CCN(Cc2ccccc2)CC1 (centres undefined),inactive
21,Cn1c2c(c(=O)n(C)c1=O)C(c1ccc(O)cc1)Nc1ccccc1O2 (centres undefined),inactive
22,CCOC(=O)N1CCN(S(=O)(=O)c2cc3c(cc2C)NC(=O)CO3)CC1,inactive
23,Cc1noc(C)c1CSc1nnc2ccc3ccccc3n12,inactive
24,CC(C)CNC(=O)C1CCCN(S(=O)(=O)c2ccc(-n3cnnn3)cc2)C1 (centres undefined),inactive
25,O=C(CSc1n[nH]c(-c2cccnc2)n1)Nc1ccnc2ccccc12,inactive

row,SMILES,max dye-equivalent concentration
1,Cc1cnc(CNc2cc(-c3c(C)noc3C)ncn2)cn1,18 nM (active)
2,CCc1ccc(Nc2ncc3c(n2)CC(c2ccco2)CC3=O)cc1 (centres undefined),38 nM (active)
3,CCOc1ccc(-n2c(SC(C)C(=O)OC)nc3c(c2=O)SCC3)cc1 (centres undefined),inactive
4,c1ccc(CCn2nnnc2CN2CCN(C3CCCC3)CC2)cc1,inactive
5,O=C(c1csnn1)N1CCC2(CCN(Cc3nccs3)CC2)CC1,inactive
6,COc1ccc(C(=O)N/N=C2/C(=O)c3c(C)cc(C)cc3CC2(C)C)cc1,inactive
7,O=C(CN1CCN(c2nc(-c3ccccc3)cs2)CC1)NCc1ccc2c(c1)OCO2,inactive
8,Cc1noc(C)c1C(=O)NC(C)c1ccc2c(c1)OCO2 (centres undefined),inactive
9,Cc1nc(NC(CC(C)C)C(=O)O)c2nc(C)oc2n1 (centres undefined),inactive
10,N#Cc1c2c(c(-c3ccccc3)[nH]c1=O)CCCC2,16 nM (active)
11,Cc1cc(C(=O)OCC(=O)NCc2ccco2)c(C)n1-c1ccccc1,inactive
12,Cc1cc2c(cc1C)NC(c1ccccn1)C1=C(CC(C)(C)CC1=O)N2 (centres undefined),inactive
13,CCN1CCN(c2ncnc3c2oc2nc(C)c4c(c23)CC(C)(C)OC4)CC1,inactive
14,CCOC(=O)c1c(-n2cnnn2)sc(C)c1C,inactive
15,CC(=O)OC(C)C[N+](C)(C)C (centres undefined),500 nM (active)
16,CSc1nsc(SC)c1NC(=O)OC1CCCCC1,inactive
17,NC(=S)c1ccc(C(N)=S)o1,inactive
18,CNC(=O)CSc1nnnn1-c1ccc(C)cc1C,inactive
19,O=C(CCS(=O)(=O)Cc1ccccc1F)NCCCN1CCCCC1,inactive
20,Cc1cccc(Cn2c(SCCO)nc3c2c(=O)n(C)c(=O)n3C)c1,inactive
21,O=c1c(-c2ccc(F)cc2)nc2cnc(N3CCNCC3)nc2n1Cc1cccs1,15 nM (active)
22,CC(C)CCNC(=O)C1CCCN(S(=O)(=O)c2ccc(F)cc2)C1 (centres undefined),inactive
23,CCCCOc1ccc(-c2nnc(-c3ccco3)o2)cc1,inactive
24,COCCn1nnnc1C(c1cc2ccc(OC)cc2[nH]c1=O)N1CCc2ccccc2C1 (centres undefined),17 nM (active)
